Test results published in PubChem BioAssay (NCI).
Values joined by “and” are separate entries in the source; they are usually repeats but may differ in a detail not shown here. Identical values can stand only once. Compounds without any hit were thinned out: in the full panel of roughly 83,000, 20% have a hit.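 96-well plates, one dose, 48 hours. Percent growth reported; active if below 10.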 Active and inactive are the calls of the source.

These molecules were tested on MDA-MB-468 breast (assay: NCI-60 one-dose screen, 48 h (100 = growth as untreated, 0 = no growth, -100 = all killed)). Conditions: 10 µM unless noted.
Method: Growth inhibition of the MDA-MB-468 human Breast tumor cell line is measured as a screen for anti-cancer activity. Cells are grown in 96 well plates and exposed to the test compound for 48 hours. Compounds are tested at a single concentration, which is 10^-5 M for most compounds. The reported endpoint is percent growth (GI% or GIPRCNT), where numbers from 0 - 100% represent growth inhibition, and numbers from -100% - 0 represent cell death. For example, a value of 40 represents 60% growth inhibition. A value of 0 means no net growth occurred over the course of the experiment. A value of -40 indicates 40% of cells at the beginning of the experiment died by the end of the experiment. A value of -100 means all cells are dead at the end of the experiment.
NCI-60 Human Tumor Cell Lines Screen was performed using the standard one-dose NCI protocol, which is described in more detail at https://dtp.cancer.gov/discovery_development/nci-60/default.htm.
Compounds with GIPRCNT values below 10 were considered active. Activity score was based on GIPRCNT using the following formula: […]
Score is 0 for GIPRCNT values of 100 or above, 50 for GIPRCNT values of 0, and 100 for GIPRCNT values of -100.
`COc1ccc(-c2[nH]c(=S)n(C(CC3(C)NCC(=O)N3n3c(-c4ccccc4)cc(C)nc3=S)c3ccc(OC)cc3)c(=O)c2Br)cc1` (stereo not given) was tested, and the growth was -14.9% (active).
`COc1cc(-c2nc3nc4sc(C)c(C)c4c(=O)n3[nH]2)cc(OC)c1OC` was tested, and the growth was 75.5% (inactive).
With `COC(=O)C1Cc2ccccc2CN1C(=O)c1ccc2c(c1)Cc1ccccc1-2` (stereo not given) the growth was 14.5% [50 µM] (inactive).
For `C#CCOc1ccc2ncnc(N3CCC(NC(=O)CCl)CC3)c2c1`, the growth was 15.4% [8.25 µM] (inactive).
With `O=c1sc2ncnc3ncn1c32` the growth was 8.83% (active).
With `COc1cc(C(=O)n2nc(N)c3c(C)cc(C)nc32)cc(OC)c1OC` the growth was 20.3% (inactive).
In the case of `O=[N+]([O-])c1ccc(Br)o1`, the growth is reported as 105% (inactive).
In the case of `Oc1ccc(C2c3ccccc3Oc3ccccc32)c2cccnc12`, the growth is reported as 9.14% (active).
With `NC(=S)NN=C1CCCCC1` the growth was 26.4% (inactive).
In the case of `O=c1c2ccccc2c(Br)c(Br)c2ccccc12`, the growth is reported as 8.15% (active).
For `Oc1ccc(-c2nc3ccccc3s2)cc1CN(Cc1ccccn1)Cc1ccccn1`, the growth was 13.6% (inactive).
In the case of `Cc1ccc(-c2nc([P+](c3ccccc3)(c3ccccc3)c3ccccc3)c(N3CCOCC3)o2)cc1`, the growth is reported as -27.6% (active).
In the case of `CCCCCOc1ccc(/C=N/Nc2cc(C)nc3ccc(Br)cc23)cc1`, the growth is reported as -15.1% (active).
For `CCCCN(CCCC)C(=O)[C@H](CC)[C@@H]1CC[C@@H](C)[C@@H]([C@H](C)[C@@H](O)[C@@H](C)C(=O)[C@H](CC)C2O[C@]3(C=CC(=O)[C@]4(CC[C@@](C)([C@H]5CC[C@](O)(CC)[C@H](C)O5)O4)O3)[C@H](C)C[C@@H]2C)O1` (stereo not given in full), the growth was -11.5% (active).
`O=C(Nc1nc2ccc(C(=O)N3CCN(/C=C/c4ccccc4)CC3)cc2s1)c1ccc(NCCc2ccccc2)c([N+](=O)[O-])c1` was tested, and the growth was 22.6% (inactive).
In the case of `CCCc1n(Cc2ccc3ccccc3c2)cc[n+]1Cc1ccc2ccccc2c1`, the growth is reported as -45.4% (active).
In the case of `Cc1c(Br)cccc1NC(=O)c1sc2nc3c(cc2c1N)CN(Cc1ccccc1)CC3`, the growth is reported as 16.8% (inactive).
For `C#CC#CC#CC#CC#CC#CC#CC#CC[C@H]1OC[C@@H](COC(=O)O[C@@H](C(=O)O[C@H]2C[C@@]3(O)[C@@H](OC(=O)c4ccccc4)[C@@H]4[C@]5(OC(C)=O)CO[C@@H]5C[C@H](O)[C@@]4(C)C(=O)[C@H](OC(C)=O)C(=C2C)C3(C)C)[C@@H](NC(=O)c2ccccc2)c2ccccc2)O1`, the growth was 14.2% (inactive).
With `COC(=O)[C@H]1CCCN1C(=O)[C@H]1CCCN1C(=O)[C@H](Cc1c[nH]c2ccccc12)NC(=S)Nc1cc(C(F)(F)F)cc(C(F)(F)F)c1` the growth was 61% (inactive).
For `COc1cc(-c2nc3ccccc3[nH]2)ccc1OCC(=O)N=Nc1c(O)[nH]c2ccccc12`, the growth was -55.4% (active).
`COc1ccc(Nc2ncccc2NC(=O)c2cn(Cc3cccc(Oc4ccccc4)c3)nn2)cc1OC` was tested, and the growth was 55.6% (inactive).
`COc1cccc(C(=O)Nc2ccc(CN3CCc4nc5cc(OC)c(OC)cc5cc43)cc2)c1` was tested, and the growth was 63.6% (inactive).
With `CCOC(=O)C1C(=O)C=C(c2cnccn2)CC1c1ccc(OC)c(OC)c1` (stereo not given) the growth was 108% (inactive).
With `CCOC(=O)c1ccc(Nc2ncnc3c2cnn3-c2cccc(F)c2)cc1` the growth was 103% (inactive).
With `CCOC(=O)c1ccc2c(c1)ncn2-c1ccc(NC(=O)Nc2cccc(C)c2)cc1` the growth was 116% (inactive).
With `O=C(Nc1ccc(C2=NCCCN2)cc1)Nc1ccc(C2=NCCCN2)cc1` the growth was 42.2% (inactive).
In the case of `CC(C)(C)c1ccc(CCO)cc1`, the growth is reported as 124% (inactive).
For `CCn1cc(C(=O)NNC(=S)Nc2ccc(C)cc2)c(=O)c2ccc(C)nc21`, the growth was 88% (inactive).
With `c1ccc2c(c1)CCCc1nnc3nc4ccccc4n3c1-2` the growth was 29.9% (inactive).
In the case of `CN(C)c1cccc2c(S(=O)(=O)N[C@H]3CC[C@H]4[C@@H]5CCc6cc(O)ccc6[C@H]5CC[C@]34C)cccc12`, the growth is reported as 34.5% (inactive).
With `Nc1c(C(=O)Nc2cccc(Cl)c2)sc2nc3c(cc12)C(=O)CCC3` the growth was -10.6% (active).
In the case of `O=C(Nc1ccc(Br)cc1F)c1cc(Br)ccc1O`, the growth is reported as -13.6% (active).
For `Nc1ncnc2c1ncn2C1OC(CO)C(O)C1O` (stereo not given), the growth was 116% (inactive) and -13.3% (active).
In the case of `O=C1CSC(c2cn(-c3ccccc3)nc2-c2ccc(Cl)cc2)N1c1ccccc1` (stereo not given), the growth is reported as 104% (inactive).
In the case of `O=C(NCc1cccnc1)/C(=C\c1ccc(Br)cc1)S(=O)(=O)c1ccccc1`, the growth is reported as -58.9% (active).
`Cc1ccc(NC(=O)c2nc(S(C)(=O)=O)oc2-c2ccc(F)cc2)cc1Nc1ccc2ncn(C)c(=O)c2c1` was tested, and the growth was 16.8% (inactive).
`COc1ccc(/C=C2\CN(Cc3cn(CCCNc4ccnc5cc(Cl)ccc45)nn3)C/C(=C\c3ccc(OC)c(OC)c3)C2=O)cc1OC` was tested, and the growth was -11.1% (active).
`O=S(=O)(NCCCNc1cc(-c2cn(-c3ccccc3)nc2-c2cccc(O)c2)ccn1)c1cccc(F)c1` was tested, and the growth was 7.62% (active).
`CCOC(=O)C(=O)/C(=C\c1ccc(Cl)cc1)C(=O)N1C(=S)NC(=O)C1CC(C)C` (stereo not given) was tested, and the growth was 90% (inactive).
`CCN(CC)Cc1cc(Nc2ccnc3cc(Cl)ccc23)cc(-c2ccc(Cl)cc2)c1O` was tested, and the growth was 5.28% (active).
